# Only some compounds are listed: those with a hit (about 11% of all), similar ones and a draw of the others.
# PNC inhibitor: perinucleolar compartment assembly inhibition | AID 2417 | 140,000 tested, 3.1% active | PC3M PTB-GFP, PNC prevalence imaging, 16 h; hits give low values | activity change (PNC), negative = inhibition, % at 10 µM;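 active = readout at or below -70, meaning at least 70% loss of cells showing the perinucleolar compartment, a nuclear body marking cancer cells; inconclusive = readout between -30 and a set limit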;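 also: plate controls were DMSO wells for no effect and camptothecin positive control wells for full effect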
#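 Read-out is percentage of cells bearing a perinucleolar compartment, from automated 20x imaging of fixed, Hoechst-stained PC3M PTB-GFP cells. Cells were seeded 4 h, then exposed 16 h to compound (23 nl of library stock) in duplicate plates.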
# ALDH1A1 inh: ALDH1A1 (human) enzyme inhibition; Purified ALDH1A1, NADH fluorescence, propionaldehyde substrate; Potency, µM (titrated, usually from 75.3 µM), inactives show top-dose activity, negative = inhibition, usual class: inhibitors; 220,000 tested, 7.3% active; AID 1030;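 also: potency is read from the fitted curve at half-maximal effect; plate controls were no enzyme wells and a reference inhibitor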
# HPGD inh: inhibitors of human 15-hydroxyprostaglandin dehydrogenase (HPGD); Potency, µM, without a hit: at the top dose activity change, negative = inhibition, usual class: inhibitors; purified HPGD, NADH fluorescence kinetic, PGE2 substrate; P15428; 150,000 tested, 4.3% active; also: potency is read from the fitted curve at half-maximal effect
# Target sequence (P15428 whole entry, looked up): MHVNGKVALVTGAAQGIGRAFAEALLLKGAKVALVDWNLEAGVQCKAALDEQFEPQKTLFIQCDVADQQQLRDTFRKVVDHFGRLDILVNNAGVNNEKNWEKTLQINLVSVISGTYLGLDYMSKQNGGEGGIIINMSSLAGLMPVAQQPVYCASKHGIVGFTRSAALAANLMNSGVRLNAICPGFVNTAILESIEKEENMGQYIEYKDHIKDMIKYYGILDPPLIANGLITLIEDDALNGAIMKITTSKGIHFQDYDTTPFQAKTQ
#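 20 nM HPGD preincubated 15 min at room temperature with compound in 50 mM Tris-HCl pH 8, 0.01% Tween 20. Started with 1 mM NAD+ and 30 uM prostaglandin E2; NADH fluorescence (360/450 nm) read 5 times over 30-s intervals, last minus first.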
# KDM4E inh: inhibitors of human JMJD2E histone demethylase; B2RXH2; JMJD2E catalytic domain, FDH-coupled NADH fluorescence (FDH is formaldehyde dehydrogenase); Potency, µM (titrated, usually from 57.1 µM), without a hit: at the highest dose activity change, negative = inhibition, hits mostly inhibitors; 230,000 tested, 1.6% active; AID 2147;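 also: potency is read from the fitted curve at half-maximal effect; 0% = wells with enzyme and -100% = buffer wells without enzyme; nearly all actives have a fitted effect of over 50% in size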
# Target sequence (B2RXH2 1-337 limits assumed): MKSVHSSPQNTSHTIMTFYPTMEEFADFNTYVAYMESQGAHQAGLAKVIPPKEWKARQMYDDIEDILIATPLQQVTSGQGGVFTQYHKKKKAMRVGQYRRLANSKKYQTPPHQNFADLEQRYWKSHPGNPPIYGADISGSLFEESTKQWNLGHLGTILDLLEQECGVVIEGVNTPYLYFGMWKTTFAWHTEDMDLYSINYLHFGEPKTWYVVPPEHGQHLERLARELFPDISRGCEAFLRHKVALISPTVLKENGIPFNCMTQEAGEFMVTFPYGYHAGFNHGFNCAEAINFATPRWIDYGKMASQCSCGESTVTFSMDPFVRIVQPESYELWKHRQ
# Active calls of the source: *; ? = inconclusive; . = no result given; [ ] = remark or other dose. Unless noted, calls follow the shape of the dose curve; as a rule, active = well fitted inhibition curve with a large enough effect (not every such curve was filed as active); inconclusive = small, poorly fitted or top-dose-only effect, or another doubt; inactive = no such curve, though single readings can be large or run the other way. Unless noted, % is scaled to controls: 0 for no effect and ±100 for the full control effect.
SMILES,PNC inhibitor,ALDH1A1 inh,HPGD inh,KDM4E inh
C=C(C)CNC(=S)Nc1cccc(S(=O)(=O)NC2=NCCC2)c1,.,?,.,-1%
CN(C)/C=C(/C#N)C(=O)c1cccc(Oc2ccc(C(C)(C)C)cc2)c1,-4,-8%,22µM*,2%
C=CCn1cc(C(=O)OC)c(=O)c2cc(S(=O)(=O)N3CCCCCC3)ccc21,.,14µM*,.,-1%
CCOc1ccc2ncc(C(=O)c3ccc(OC)cc3)c(N3CCN(CC)CC3)c2c1,.,0.71µM*,.,4%
CC(C)(C)n1cnnc1Sc1ncccc1[N+](=O)[O-],.,.,.,14%
COc1cc(C)nc(-c2csc(C)n2)n1,.,2%,.,-6%
COc1cc(-c2nc(-c3ccc4c(c3)-c3ccccc3S4(=O)=O)c(-c3ccccc3)[nH]2)cc(OC)c1O,39,-4%,-16%,-8%
Cn1ncc2c(NNC(=O)C3CCCCC3)ncnc21,.,5%,.,1%
CCOP(=O)(OCC)c1nc(Cc2ccccc2)oc1NCc1ccccc1,.,.,.,-4%
O=C(CC1SC(=Nc2ccccc2)N(CCO)C1=O)Nc1ccccc1 (centres undefined),.,-1%,.,-13%
COCCN(C(=S)Nc1ccc(C(C)C)cc1)C(C)c1cccs1 (centres undefined),.,0%,.,-3%
CC(C(=O)NC1CCCc2ccccc21)N1CCN(Cc2ccc3c(c2)OCO3)CC1 (centres undefined),25,6.3µM*,-20%,5%
CC(C)COc1ccc(CNC(=S)NCc2ccccc2)cc1,-19,1%,-23%,-4%
O=[N+]([O-])c1ccc(C2=Nn3c(nnc3-c3ccc(Cl)cc3)SC2)o1,.,-9%[13.5 µM],-10%,.
CN(C)c1ncnc2ccc(-c3cccnc3)cc12,.,-3%,.,.
CN(C)CCCNC(NC(=O)/C=C/c1ccccc1)C(Cl)(Cl)Cl (centres undefined),.,3%,.,-2%
COCCN=C1Sc2nc3c(C)cccc3cc2CN1Cc1ccco1,4,3.5µM*,22µM*,?
COc1cc(C(=O)N2CCN=C2c2ccccc2)cc(OC)c1OC,-100*,-1%,-12%,-25%
O=C(CN1CCCCC1)N1N=C(c2cccs2)CC1c1cccs1 (centres undefined),.,?,.,-13%
N[C@@H](Cc1cc(CP(=O)(O)O)cc(-c2ccccc2Cl)c1)C(=O)O,.,0%,-18%,-11%
C=CCn1c(SCc2cc(C(C)=O)ccc2OCC)nc2ccccc2c1=O,?,2.2µM*,-12%,-14%
FC(F)(F)c1ccccc1NC(=S)N/N=C1\CC2CC=CC12 (centres undefined),.,7.9µM*,.,10%
COc1ccc(NC(=O)Cn2ncc(Cl)c(Cl)c2=O)cc1S(=O)(=O)N1CCOCC1,-26,11µM*,-4%,-17%
O=C(/C=C/c1ccco1)N1CCC(Cc2ccccc2)CC1,.,20µM*,.,-1%
O=C1CC(c2ccc(Cl)cc2)CC(=O)C1CS(=O)(=O)c1ccccc1 (centres undefined),.,7.1µM*,.,-27%
SMILES,PNC inhibitor,ALDH1A1 inh,HPGD inh,KDM4E inh
Cc1occc1C(=O)NN1C(=O)C2C3CCC(O3)C2C1=O (centres undefined),-102*,3%,-5%,9%
CC1CCC2C(=O)N3C(CCC(C)C3c3ccc(-c4ccco4)cc3)C(=O)N2C1c1ccc(-c2ccco2)cc1 (centres undefined),.,3.2µM*,.,.
COc1ccc(OCC(=O)N2c3ccc(C)cc3C3CN(C)CCC32)cc1 (centres undefined),.,11%,.,5%
CCOC(=O)C(=O)/C(=C\N(C)C)c1onc(-c2c(F)cccc2Cl)c1C(=O)OC,30,-11%,10µM*,3%
CC(C)COC(=O)C(C#N)c1nc2ccccc2nc1N1CCN(Cc2ccccc2)CC1 (centres undefined),27,13µM*,-15%,-28%
CCOc1ccc2[nH]c(=O)c(CN(Cc3ccco3)C(=O)c3ccc(Br)cc3)cc2c1,32,4.5µM*,-20%,?
O=C(Nc1nccs1)c1sc2ccccc2c1Cl,18,-2%,13µM*,?
Cc1cc(N)n(-c2ccc([N+](=O)[O-])cc2)n1,.,6%,.,8%
Cc1cc(C)n(Cc2cc(C(=O)O)c3ccccc3n2)n1,.,0%,.,-7%
O=C(c1ccccc1)N1CCCCCC1,23,7%,4.5µM*,0%
Cc1nn(-c2cc(C(F)(F)F)ccc2Cl)c2nc(C(Cl)(Cl)Cl)[nH]c(=O)c12,.,.,.,6%
NNC(=O)c1ccc(COc2ccccc2)cc1,-8,2.2µM*,-19%,7%
Cn1c2c(c(=O)c3ccccc31)C[C@@H](O)C(C)(C)O2,.,0%,-14%,-3%
O=C(Nc1ccccn1)c1cc(-n2cnnc2)ccc1Cl,22,6%,-1%,4%
COc1ccc(NC(=O)CSc2c3c(nc4ccccc24)CCCC3)c(OC)c1,-113*,-5%,-7%,5%
COc1ccc(-c2csc(NC(=O)CSc3nc(C)nc4sc(C(=O)O)c(C)c34)n2)cc1,.,?,.,-11%
CCN(C(=O)COC(=O)c1cccc(NS(=O)(=O)c2ccc(F)c(F)c2)c1)C1CCS(=O)(=O)C1 (centres undefined),.,20%,.,12%
COc1ccccc1C1CCN(c2ccc(CO)cc2[N+](=O)[O-])CC1,.,?,.,-28%
Cn1cccc1C(=O)N1CCC2(CCCN(C(=O)Nc3cccc(C#N)c3)C2)CC1,.,4%,-2%,.
CC(C)CC1C(C#N)=C(N)Oc2n[nH]c(-c3ccccc3)c21 (centres undefined),-100*,?,-15%,?
Cc1cc(C)cc(NCC(=O)Nc2c(C)cccc2C)c1,-90*,?,-22%,-5%
CCCCP(=O)(CCCC)CCP(=O)(c1ccccc1)c1ccccc1,18,1%,.,7%
CCN1C=C(Cc2cccs2)C2=C(C1)C(c1cccs1)C(C#N)=C(N)O2 (centres undefined),-24,20µM*,-24%,?
CCOC(=O)N/N=C/c1ccc(OCCSc2ccc(Cl)cc2)c(OCC)c1,0,6%,16µM*,1%
Cc1ccc(/C=C2/NC(=O)N(Cc3ccccc3)C2=O)o1,-2,3.5µM*,25µM*,11µM*
SMILES,PNC inhibitor,ALDH1A1 inh,HPGD inh,KDM4E inh
O=C(Cc1ccccc1)Nc1ccccc1C(=O)Nc1ccccc1,-120*,11%,?,-1%
O=C(CSc1n[nH]c(-c2cc(Cl)ccc2Cl)n1)NCCN1C(=O)CSC1=O,26,11%,16µM*,7%
CC(C)(C)CC(C)(C)NC(=O)/C=C/C(=O)O,.,.,.,9%
Cn1c(C2=C(O)CN(Cc3ccccc3)C2=N)nc2ccccc21,.,?,.,-4%
COc1ccc(/C=N/Nc2nnc(C)n2N)cc1OC,.,5%,.,14µM*
O=C(CCN1CCOCC1)NNC(=S)NC(=O)c1ccc(Br)cc1,.,?,.,-3%
COc1cc(S(=O)(=O)N2CCCCC2)ccc1NC(=O)c1ccccc1Cl,-100*,2µM*,-16%,-28%
O=c1[nH]cnc2c1nc(Cl)n2C1OC(CO)C(O)C1O (centres undefined),.,-1%,-4%,4%

# Bioassay records as filed in PubChem.
